Test in all cases: PBM binding z-score (relative to random genomic background probes); higher = stronger binding; sequences stand for … in GC…GCGATTGACAGCGTAGAATGAAGG
Assay [1] has as its system FXR:RXRa (NR concentration 270 nM, RXRa partner concentration 90 nM). The procedure, abridged:
(§1)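 Custom Agilent 4×180K protein-binding microarrays carried double-stranded probes, each with a 34-nt variable region. These regions held direct-repeat seeds, single-nucleotide variants, half-site ablations and random human genomic background sequences. Ligand-free nuclear receptor dimers were incubated on the arrays for 1 h, antibodies against each partner (one per run) detected binding, and scanned fluorescence was regression-normalized. Binding z-scores take the random background probes as reference.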

Assay [2] relates to LXRa:RXRa (NR concentration 270 nM, RXRa partner concentration 90 nM). The method, boiled down:
as §1

Assay [3] concerns LXRa homodimer (NR concentration 270 nM). The procedure, abridged:
as §1

Assay [4] concerns LXRb:RXRa (NR concentration 270 nM, RXRa partner concentration 90 nM). The procedure, abridged: as §1
The subject of assay [5] is LXRb homodimer (NR concentration 270 nM). The method, boiled down:
as §1

Assay [6] concerns PPARa:RXRa (NR concentration 270 nM, RXRa partner concentration 90 nM). The procedure, abridged: as §1
For assay [7], the system named is PPARg:RXRa (NR concentration 180 nM, RXRa partner concentration 90 nM). The procedure, abridged:
as §1

Assay [8] deals with PPARg:RXRa 270nM:90nM, anti-RXR (NR concentration 270 nM, RXRa partner concentration 90 nM). The procedure, abridged: as §1
In assay [9] the test system is PPARg:RXRa 30nM:10nM, anti-RXR (NR concentration 30 nM, RXRa partner concentration 10 nM). The method, boiled down:
as §1

In assay [10] the test system is PPARg:RXRa 90nM:30nM, anti-RXR (NR concentration 90 nM, RXRa partner concentration 30 nM). The method, boiled down: as §1
The subject of assay [11] is PPARg:RXRa DBDmut IVT, anti-RXR (DBD mutation: RXRa K156A/R161A, NR concentration 270 nM, RXRa partner concentration 90 nM). The method, boiled down: as §1
In assay [12] the test system is PPARg:RXRa IVT, anti-PPARg (NR concentration 270 nM, RXRa partner concentration 90 nM). The method, boiled down:
as §1

Assay [13] deals with PPARg DBDmut:RXRa IVT, anti-PPARg (DBD mutation: PPARg1 K132A/R137A, NR concentration 270 nM, RXRa partner concentration 90 nM). The procedure, abridged: as §1
Assay [14] concerns PPARg DBDmut IVT, anti-PPARg (DBD mutation: PPARg1 K132A/R137A, NR concentration 270 nM). The procedure, abridged:
as §1

Assay [15] has as its system PPARg homodimer (NR concentration 180 nM). The method, boiled down:
as §1

Assay [16] relates to PXR:RXRa (NR concentration 270 nM, RXRa partner concentration 90 nM). The procedure, abridged:
as §1

The test system of assay [17] is PXR homodimer (NR concentration 270 nM). The procedure, abridged: as §1
The test system of assay [18] is RARa:RXR (NR concentration 270 nM, RXRa partner concentration 90 nM). The method, boiled down: as §1
Assay [19] has as its system RARa homodimer (NR concentration 270 nM). The method, boiled down: as §1
The test system of assay [20] is RARb:RXRa (NR concentration 270 nM, RXRa partner concentration 90 nM). The method, boiled down:
as §1

As to TAGCCTAGGTCGGATCGGGCCAGTATACGCTATA, the PBM binding z-score in assay [1] was -0.358; in [2], -0.506; in [3], -0.432; in assay [4], -0.741; in assay [5], -0.754; in assay [6], -0.324. The PBM binding z-score in [7] is 0.0462; in assay [8] it was -0.371; in assay [9], -0.755; in assay [10] it was -0.538; in assay [11], -0.693; in assay [12], -0.327. The PBM binding z-score in [13] was -0.89; in assay [14], -0.506; in [15] it was -1.19; in assay [16] it was -0.228; in assay [17], -0.533; in assay [18] it was 0.382. Also, the results for the PBM binding z-score in [19] and in [20] were -0.683 and 0.204, respectively.
As to CTCGAAAGGCCGTGCTCAGGTGAGTATACCAAAC, the PBM binding z-score in assay [1] was -0.251; in [2], -0.522; in assay [3] it was -0.406; in assay [4], -0.298; in assay [5], -0.835; in [6], -0.342. Besides, the PBM binding z-score in assay [7] is -0.381; in assay [8], -0.723; in assay [9], -0.648; in [10], -0.958; in assay [11], -0.523; in assay [12], -0.175. Also, the PBM binding z-score in assay [13] is -0.959; in assay [14], -0.325; in [15], -1.11; in assay [16], -0.568; in [17], -0.631; in assay [18], -0.118. Besides, the PBM binding z-score in assay [19] was -0.796; in [20], 1.05.
As to TCTTGTAGATTAGCAGGTTAAGAAAGCTGGCCAA, the PBM binding z-score in assay [1] was 0.383; in assay [2], 0.641; in assay [3], 0.135; in [4], 0.57; in assay [5], -0.424; in assay [6], 0.897. Also, the PBM binding z-score in assay [7] is -0.494; in assay [8], 1.4; in [9] it was 2.55; in assay [10], 2.07; in assay [11], 1.76; in assay [12], 0.791. Also, the PBM binding z-score in [13] was -0.369; in assay [14] it was -0.0447; in assay [15], 0.0886; in assay [16], 0.329; in assay [17], 0.0335; in assay [18], 0.552. For the same sequence, the PBM binding z-score was determined as 0.796 in assay [19] and 0.197 in assay [20].
As to ATACCAAGGTGATCGTGAGGTCGTTGTTACTAAC, the PBM binding z-score amounted to 1.57 in [1]; 1.11 in assay [2]; 0.763 in assay [3]; 1.32 in assay [4]; 0.361 in [5]; 1.47 in assay [6]. Further, the PBM binding z-score was 0.364 in assay [7]; 0.56 in assay [8]; -0.301 in assay [9]; 0.535 in assay [10]; 0.34 in assay [11]; 1.36 in [12]. Moreover, the PBM binding z-score in assay [13] was 0.414; in assay [14], 0.123; in assay [15], 1.05; in assay [16] it was 2.84; in assay [17] it was 1.29; in assay [18], 2.11. Also, the PBM binding z-score in [19] is 0.23; in [20], 1.3.
For ATCTCTAGGTAAAGATAGTTCGGTGAATGCAAAT, the PBM binding z-score in [1] amounted to 0.128; in assay [2], 1.18; in assay [3] it was 0.268; in assay [4], 0.0902; in assay [5] it was 0.531; in assay [6], 0.121. Besides, the PBM binding z-score in assay [7] is 0.266; in assay [8] it was 0.307; in [9], 0.192; in [10], 0.213; in assay [11], 2.2; in assay [12], 1.58. The PBM binding z-score was found to be 0.574 in assay [13]; 0.789 in assay [14]; 0.784 in [15]; 0.102 in assay [16]; 0.511 in assay [17]; 0.121 in [18]. Moreover, the figures for the PBM binding z-score in assay [19] and in assay [20] were 0.697 and 0.0855, respectively.
As for ATACCAAGGTGATCGTGAGGTCGTTGATACTAAC, the PBM binding z-score in assay [1] turned out to be 1.86; in assay [2], 1.35; in assay [3] it was 0.615; in [4], 1.5; in assay [5], 0.284; in [6], 1.67. For the same sequence, the PBM binding z-score in assay [7] is 0.613; in assay [8] it was 0.439; in assay [9], 0.0505; in assay [10] it was 0.47; in [11] it was 0.604; in assay [12], 1.28. Also, the PBM binding z-score in assay [13] is 0.214; in assay [14], 0.382; in assay [15] it was 1.03; in assay [16] it was 2.86; in [17] it was 1.53; in assay [18] it was 1.82. Also, the PBM binding z-score in assay [19] was found to be 0.745; in [20], 1.42.
Consider TCTTGTAGATCAACAGGAGGTTAAGACAGATCGA, for which the PBM binding z-score in assay [1] is 0.088; in assay [2], 1.15; in [3], -0.145; in assay [4], 0.737; in assay [5], -0.342; in assay [6] it was 1.3. Further, the PBM binding z-score in assay [7] came to 0.205; in [8], 1.36; in assay [9], 2.4; in [10] it was 2.07; in [11] it was 1.59; in [12], 0.984. Also, the PBM binding z-score is 0.978 in [13]; 0.46 in assay [14]; -0.0911 in assay [15]; 0.727 in assay [16]; -0.273 in assay [17]; 0.694 in assay [18]. The results for the PBM binding z-score in assay [19] and in assay [20] were 0.154 and 0.534, respectively.

For the origin of these results see the supplement of paper PMC6555819.
